Here are results for 40 molecules from PubChem BioAssay (NCI).

Compounds without any hit were thinned out: in the full panel of roughly 83,000, 20% have a hit.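 Activity criterion: percent growth below 10, measured after cells in 96-well plates were exposed to a single compound concentration for 48 hours.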 Unmarked numbers belong to inactive results. Calls of active or inactive are those of the source.

For this assay, the system named is NCI-H226 lung. Briefly: NCI-60 one-dose screen, 48 h (100 = growth as untreated, 0 = no growth, -100 = all killed). Conditions: 10 µM unless noted.
On to `COc1ccc2ncccc2c1Cc1c(OC)ccc2ncccc12`, for which the growth was 80%.
As to `COc1cc(C2CC(C3C(=O)N(C)C(=O)N(C)C3=O)=NN2c2cc(Cl)cc(Cl)c2)cc(OC)c1OC` (stereo not given), the growth is 85%.
As for `Cc1sc2nc(NCc3ccccc3)[nH]c(=O)c2c1C`, the figure is 82.1%; as for `Cc1cc2c(cc1C)[n+](Cc1ccc3ccccc3n1)cn2Cc1ccc2ccccc2n1`, 9.61% (active); as for `COc1cc(/C=C2\CN(S(=O)(=O)c3ccc(C)cc3)C/C(=C\c3cc(CN4CCOCC4)c(O)c(OC)c3)C2=O)cc(CN2CCOCC2)c1O`, -40.2% (active).
Take `O=C1NCCc2c1noc2-c1ccccc1`: the growth is 104%.
Take `C[C@]12CCC(=O)C=C1CC[C@H]1[C@@H]3C[C@@H](O)[C@](O)(C(=O)CO)[C@@]3(C)C[C@H](O)[C@@]12F`: the growth was 83.1%.
Turning to `C/C(=C\CCc1ccsc1)CC/C=C(\C)CCCN1CCSCC1`, the growth was 91.3%.
With `COC(=O)Nc1ccc2ccc3c(NC(=O)OC)ccc4ccc1c2c43` (tested in a mixture with another compound), the growth was 83.3%.
As for `O=C(Nc1nc2c(C(F)(F)F)cccc2s1)c1cc(Cl)ccc1O`, the figure is -3.02% (active).
`COc1cc(C2=NN(C=O)C(c3cccc(Nc4ccnc5cc(Cl)ccc45)c3)C2)cc(OC)c1OC` (stereo not given): the growth is 68.9%.
For the molecule `COc1cccc(-c2nc(-c3ccc(N)cc3)co2)c1`, the growth is 94.2%.
As for `C[C@@H]1[C@H]2[C@H](C=C3[C@@H]4CC[C@H]5Cc6nc7c(nc6C[C@]5(C)[C@H]4C[C@@H](O)[C@@]32C)C[C@@H]2CC[C@H]3C4=C[C@@H]5O[C@@]6(CC[C@](C)(CO)O6)[C@@H](C)[C@@]5(O)[C@@]4(C)[C@H](O)C[C@@H]3[C@@]2(C)C7)O[C@]12CCC(C)(C)O2`, the figure is 20.7%; as for `O=C(CNC(=O)c1cccc2ccccc12)Nc1ccccc1Oc1cccc(O)c1`, 58.6% [5 µM]; as for `CCN(CC)CCNCC(=O)Oc1ccc(/C=C/C(=O)CC(=O)/C=C/c2ccc(OC(=O)CNCCN(CC)CC)c(OC)c2)cc1OC`, 21%.
Next, `COc1ccc(-c2cc(-c3nnc(SCC(=O)Nc4ccc(C(C)=O)cc4)n3-c3ccccc3)c3ccccc3n2)cc1OC`: 105%; `COc1ccc2c(c1)[n+](=O)c(C(=O)/C=C/c1cc(OC)c(OC)c(OC)c1)c(C)n2[O-]`: 79.1%; `COc1ccc(-c2nc3sc4c(c3c(=O)[nH]2)CCCCCC4)cc1`: 86.5%.
For the molecule `CC(=O)Nc1c(Cl)cc2c(c1Cl)Cc1cc([N+](=O)[O-])ccc1-2`, the growth was 85%.
Turning to `CCN(CC)CCCCCCCNc1c2ccc(Cl)cc2nc2ccc(OC)cc12`, the growth is -18.2% (active).
Consider `COc1cc(/C=C/c2cc(/C=C/c3ccc(O)c(OC)c3)n(C(=O)c3ccc(Cl)cc3)n2)ccc1O`, for which the growth was 48.4%.
On to `Cc1n(Cc2ccc3ccccc3c2)c2ccccc2[n+]1Cc1ccc2ccccc2c1`, for which the growth is -9.12% (active).
`CCn1cnc(C[C@H](NC(=O)[C@H](CCCCNC(=O)Nc2cc(C(F)(F)F)cc(C(F)(F)F)c2)NC(=O)Nc2cc(C(F)(F)F)cc(C(F)(F)F)c2)C(=O)OC)c1`: the growth was 2.9% [100 µM] (active).
Take `O=C(Nc1cccc(-n2cc(-c3ccncc3)c(-c3cc(O)cc(Cl)c3)n2)c1)Nc1ccc(Cl)c(Cl)c1`: the growth was 14.5%.
Take `Oc1ccc(/C=N/Nc2nc3ccccc3s2)c(O)c1`: the growth is 45%.
Take `Cc1csc(C#Cc2cncc(O)c2)n1`: the growth was 109%.
As to `COc1cc(/C=C/C(=O)CC(=O)/C=C/c2ccc(OC(=O)CCNC34CC5CC(CC(C5)C3)C4)c(OC)c2)ccc1OC(=O)CCNC12CC3CC(CC(C3)C1)C2`, the growth is 39.8%.
With `N/C(=N\C(N)=N\c1nc2ccccc2s1)c1ccnc(Cl)c1`, the growth is 48.8%.
In the case of `COc1ccc(NS(=O)(=O)N2CCCCC2)cc1`, the growth is 96.2%.
For `C=C1CCC2C(C)(COC(=O)CC)C(OC(=O)CC)CCC2(C)C1C/C=C1/C(=O)OCC1OC(=O)CC` (stereo not given), the growth was -18.3% (active).
As to `Cc1[nH]ccc2cc3nc4ccccc4c3cc12`, the growth was 27.2%.
With `CC(C)=CCCC(C)c1ccc(C)c2c1OCN(CC1CCNCC1)C2` (stereo not given), the growth was 103%.
Regarding `COc1ccc2c(c1)sc1nc(-c3ccc(N(C)C)cc3)cn12`, the growth was 139%.
In the case of `COc1cc(/C=C/C(=O)C(C(=O)/C=C/c2ccc(OC(=O)CCNc3nnc(C)s3)c(OC)c2)C(=O)CCNc2nnc(C)s2)ccc1OC(=O)CCNc1nnc(C)s1`, the growth is 24.5%.
As for `O=C(O)c1ccc2cccnc2c1O`, the figure is 6.97% (active).
Regarding `CC[C@@H](c1ccc(O)c(O)c1)[C@@H](CC)c1ccc(O)c(O)c1`, the growth is 105%.
As to `Cc1ccc(NC(=O)c2sc3nc4c(cc3c2N)C(=O)CCC4)cc1`, the growth is 83.7%.
For `CCOC(=O)/C=C1/SC(=Nc2ccc(C#N)cc2)N(Cc2ccco2)C1=O`, the growth was 70.3%.
`COP(=O)(OC)C(c1ccc(O)cc1)(c1ccc(O)cc1)c1ccc(O)cc1`: the growth was 99.7%.
Take `COc1ccccc1-n1c(-c2ccc(O)cc2C)cn2c3c(=O)[nH]c(=O)n(C)c3nc12`: the growth was 92.4%.
